Reference: ChEMBL document CHEMBL1961873, “Compounds: GSK PKIS; Assays: Nanosyn kinase panel” (2012)
Several values for one entry are separate records, joined by “and”; a condition that tells them apart may be missing. Equal values may be shown once.

Key:
[1] = target: T1, Ephrin type-B receptor 2 (Homo sapiens) (UniProt P29323); conditions: at 1 µM
T1 sequence (whole entry): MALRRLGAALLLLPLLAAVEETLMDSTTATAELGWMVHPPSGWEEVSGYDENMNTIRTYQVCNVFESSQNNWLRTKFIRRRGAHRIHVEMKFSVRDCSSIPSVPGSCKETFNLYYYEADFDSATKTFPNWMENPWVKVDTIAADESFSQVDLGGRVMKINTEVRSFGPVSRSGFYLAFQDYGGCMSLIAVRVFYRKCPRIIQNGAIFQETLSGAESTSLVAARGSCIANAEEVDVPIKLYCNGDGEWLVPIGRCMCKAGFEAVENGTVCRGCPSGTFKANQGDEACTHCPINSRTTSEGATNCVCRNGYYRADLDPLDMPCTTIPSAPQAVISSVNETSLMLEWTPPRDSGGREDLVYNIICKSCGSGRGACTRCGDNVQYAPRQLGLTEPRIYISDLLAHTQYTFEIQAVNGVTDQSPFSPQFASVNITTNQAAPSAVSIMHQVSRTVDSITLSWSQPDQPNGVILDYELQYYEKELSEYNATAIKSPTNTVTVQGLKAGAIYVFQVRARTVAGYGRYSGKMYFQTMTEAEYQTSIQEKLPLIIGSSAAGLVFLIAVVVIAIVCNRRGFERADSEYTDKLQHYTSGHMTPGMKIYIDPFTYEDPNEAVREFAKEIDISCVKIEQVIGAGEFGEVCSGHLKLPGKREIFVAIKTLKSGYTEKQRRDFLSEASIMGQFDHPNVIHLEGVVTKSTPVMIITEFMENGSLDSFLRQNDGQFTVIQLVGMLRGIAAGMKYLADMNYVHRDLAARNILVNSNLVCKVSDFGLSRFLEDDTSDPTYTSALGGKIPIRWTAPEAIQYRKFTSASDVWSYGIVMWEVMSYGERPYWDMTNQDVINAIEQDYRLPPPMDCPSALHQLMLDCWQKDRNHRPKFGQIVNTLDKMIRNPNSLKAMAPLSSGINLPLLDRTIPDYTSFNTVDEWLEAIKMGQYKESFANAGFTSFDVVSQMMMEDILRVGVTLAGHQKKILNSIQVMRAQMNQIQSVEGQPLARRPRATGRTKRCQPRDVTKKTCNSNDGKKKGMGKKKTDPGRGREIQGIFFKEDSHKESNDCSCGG

[2] = target: T2, Ephrin type-B receptor 3 (Homo sapiens) (UniProt P54753); conditions: at 0.1 µM
T2 sequence (whole entry): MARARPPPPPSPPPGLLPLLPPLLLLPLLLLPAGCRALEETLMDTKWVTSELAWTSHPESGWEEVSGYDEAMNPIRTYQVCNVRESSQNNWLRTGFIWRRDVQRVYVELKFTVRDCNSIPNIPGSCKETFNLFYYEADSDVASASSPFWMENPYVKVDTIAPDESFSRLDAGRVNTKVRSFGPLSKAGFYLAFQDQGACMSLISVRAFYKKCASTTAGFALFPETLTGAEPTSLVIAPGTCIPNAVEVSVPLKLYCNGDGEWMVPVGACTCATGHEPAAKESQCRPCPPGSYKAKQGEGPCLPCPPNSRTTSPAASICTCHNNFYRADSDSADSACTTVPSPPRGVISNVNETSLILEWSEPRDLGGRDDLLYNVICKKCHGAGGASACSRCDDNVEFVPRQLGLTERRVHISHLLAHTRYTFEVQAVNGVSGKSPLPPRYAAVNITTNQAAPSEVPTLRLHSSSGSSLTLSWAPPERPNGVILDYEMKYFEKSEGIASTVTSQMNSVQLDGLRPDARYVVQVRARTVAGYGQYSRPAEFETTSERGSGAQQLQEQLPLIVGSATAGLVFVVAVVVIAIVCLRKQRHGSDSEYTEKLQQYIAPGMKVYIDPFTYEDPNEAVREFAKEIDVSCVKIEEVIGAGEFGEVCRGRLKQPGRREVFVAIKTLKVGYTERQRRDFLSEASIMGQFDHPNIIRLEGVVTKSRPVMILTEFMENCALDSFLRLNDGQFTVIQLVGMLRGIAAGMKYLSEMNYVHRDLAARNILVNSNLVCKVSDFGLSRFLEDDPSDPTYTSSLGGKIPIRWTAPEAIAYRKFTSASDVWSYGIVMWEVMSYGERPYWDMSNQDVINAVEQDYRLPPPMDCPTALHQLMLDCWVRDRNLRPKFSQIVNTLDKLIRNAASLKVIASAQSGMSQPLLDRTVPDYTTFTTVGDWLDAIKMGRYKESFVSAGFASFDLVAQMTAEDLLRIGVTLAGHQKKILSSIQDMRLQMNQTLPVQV

[3] = target: T2, Ephrin type-B receptor 3 (Homo sapiens); conditions: at 1 µM
[4] = target: T3, Ephrin type-B receptor 4 (Homo sapiens) (UniProt P54760); conditions: at 0.1 µM
T3 sequence (whole entry): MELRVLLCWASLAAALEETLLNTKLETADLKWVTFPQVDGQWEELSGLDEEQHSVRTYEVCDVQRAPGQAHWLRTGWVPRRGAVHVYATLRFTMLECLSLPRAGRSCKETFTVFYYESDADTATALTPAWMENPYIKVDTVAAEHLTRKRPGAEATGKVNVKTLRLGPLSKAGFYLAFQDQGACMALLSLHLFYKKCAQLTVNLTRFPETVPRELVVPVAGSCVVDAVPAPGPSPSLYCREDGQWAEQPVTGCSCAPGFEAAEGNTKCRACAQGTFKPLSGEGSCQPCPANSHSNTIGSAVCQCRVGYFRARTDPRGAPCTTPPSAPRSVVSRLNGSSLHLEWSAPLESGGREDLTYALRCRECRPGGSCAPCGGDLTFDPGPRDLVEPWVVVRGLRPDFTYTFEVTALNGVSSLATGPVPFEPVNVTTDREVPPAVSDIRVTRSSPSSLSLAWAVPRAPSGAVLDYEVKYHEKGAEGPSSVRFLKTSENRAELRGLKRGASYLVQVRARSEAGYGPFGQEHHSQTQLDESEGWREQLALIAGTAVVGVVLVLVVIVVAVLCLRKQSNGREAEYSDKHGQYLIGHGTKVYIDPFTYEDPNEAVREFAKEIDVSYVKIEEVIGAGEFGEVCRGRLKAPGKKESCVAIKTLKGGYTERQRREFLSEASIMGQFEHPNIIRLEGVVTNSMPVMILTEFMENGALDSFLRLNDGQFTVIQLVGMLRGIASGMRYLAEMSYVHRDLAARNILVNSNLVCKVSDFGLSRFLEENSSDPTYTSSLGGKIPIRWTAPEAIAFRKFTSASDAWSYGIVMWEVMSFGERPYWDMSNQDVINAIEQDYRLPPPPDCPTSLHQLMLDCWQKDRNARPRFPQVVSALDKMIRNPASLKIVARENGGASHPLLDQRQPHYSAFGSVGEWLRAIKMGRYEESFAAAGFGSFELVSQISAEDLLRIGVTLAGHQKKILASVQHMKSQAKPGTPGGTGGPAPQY

[5] = target: T3, Ephrin type-B receptor 4 (Homo sapiens); conditions: at 1 µM
[6] = target: Receptor tyrosine-protein kinase erbB-2 (Homo sapiens) (UniProt P04626); conditions: at 0.1 µM
[7] = target: Receptor tyrosine-protein kinase erbB-2 (Homo sapiens) (UniProt P04626); conditions: at 1 µM
[8] = target: Receptor tyrosine-protein kinase erbB-4 (Homo sapiens) (UniProt Q15303); conditions: at 0.1 µM
[9] = target: Receptor tyrosine-protein kinase erbB-4 (Homo sapiens) (UniProt Q15303); conditions: at 1 µM
[10] = target: Tyrosine-protein kinase Fer (Homo sapiens) (UniProt P16591); conditions: at 0.1 µM
Sequence of Tyrosine-protein kinase Fer (Homo sapiens) (P16591 whole entry, looked up): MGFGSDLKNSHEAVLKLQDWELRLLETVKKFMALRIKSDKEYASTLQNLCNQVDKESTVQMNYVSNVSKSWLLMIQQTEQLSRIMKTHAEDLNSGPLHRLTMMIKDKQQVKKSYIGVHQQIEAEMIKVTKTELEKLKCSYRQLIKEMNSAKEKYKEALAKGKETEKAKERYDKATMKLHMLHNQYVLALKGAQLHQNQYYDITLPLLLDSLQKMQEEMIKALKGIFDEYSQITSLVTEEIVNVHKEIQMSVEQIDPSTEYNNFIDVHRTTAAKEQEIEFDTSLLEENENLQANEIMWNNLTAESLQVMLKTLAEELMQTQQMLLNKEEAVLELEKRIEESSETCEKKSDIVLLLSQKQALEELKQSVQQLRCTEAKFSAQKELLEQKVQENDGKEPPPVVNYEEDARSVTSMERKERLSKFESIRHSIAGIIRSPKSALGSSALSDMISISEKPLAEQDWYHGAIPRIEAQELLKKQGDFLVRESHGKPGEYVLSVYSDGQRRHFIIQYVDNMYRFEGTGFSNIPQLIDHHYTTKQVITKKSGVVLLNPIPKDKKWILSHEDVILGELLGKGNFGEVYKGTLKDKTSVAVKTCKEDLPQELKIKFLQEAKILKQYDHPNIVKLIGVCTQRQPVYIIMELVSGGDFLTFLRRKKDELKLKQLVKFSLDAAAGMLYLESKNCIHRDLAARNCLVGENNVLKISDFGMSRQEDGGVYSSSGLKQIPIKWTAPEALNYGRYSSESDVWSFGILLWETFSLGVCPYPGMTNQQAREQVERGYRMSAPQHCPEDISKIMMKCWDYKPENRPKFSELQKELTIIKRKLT

[11] = target: Tyrosine-protein kinase Fer (Homo sapiens) (UniProt P16591); conditions: at 1 µM
[12] = target: Tyrosine-protein kinase Fes/Fps (Homo sapiens) (UniProt P07332); conditions: at 0.1 µM
Sequence of Tyrosine-protein kinase Fes/Fps (Homo sapiens) (P07332 whole entry): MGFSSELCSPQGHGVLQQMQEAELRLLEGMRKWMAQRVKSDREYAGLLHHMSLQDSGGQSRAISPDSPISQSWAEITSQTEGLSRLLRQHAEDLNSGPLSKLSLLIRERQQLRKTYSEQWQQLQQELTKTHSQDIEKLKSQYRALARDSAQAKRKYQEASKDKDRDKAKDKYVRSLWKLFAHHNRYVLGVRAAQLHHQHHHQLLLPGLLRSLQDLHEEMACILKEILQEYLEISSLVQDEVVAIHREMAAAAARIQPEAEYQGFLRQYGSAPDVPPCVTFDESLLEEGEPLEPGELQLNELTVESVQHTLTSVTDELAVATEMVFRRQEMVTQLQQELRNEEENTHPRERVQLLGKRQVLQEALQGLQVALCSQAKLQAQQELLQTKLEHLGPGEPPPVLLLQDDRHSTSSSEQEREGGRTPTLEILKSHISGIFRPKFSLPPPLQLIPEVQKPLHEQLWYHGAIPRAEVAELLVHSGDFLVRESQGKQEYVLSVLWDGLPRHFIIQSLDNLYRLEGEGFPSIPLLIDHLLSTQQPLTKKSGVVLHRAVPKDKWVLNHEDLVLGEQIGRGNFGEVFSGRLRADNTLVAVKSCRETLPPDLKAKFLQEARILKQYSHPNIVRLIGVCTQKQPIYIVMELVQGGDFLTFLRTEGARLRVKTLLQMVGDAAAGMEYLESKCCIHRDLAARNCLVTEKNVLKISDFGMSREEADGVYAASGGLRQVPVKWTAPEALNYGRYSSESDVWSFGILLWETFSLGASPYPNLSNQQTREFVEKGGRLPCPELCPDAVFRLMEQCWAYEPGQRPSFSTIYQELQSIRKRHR

[13] = target: Tyrosine-protein kinase Fes/Fps (Homo sapiens) (UniProt P07332); conditions: at 1 µM
[14] = target: Fibroblast growth factor receptor 1 (Homo sapiens) (UniProt P11362); conditions: at 0.1 µM
Sequence of Fibroblast growth factor receptor 1 (Homo sapiens) (P11362 22-822 limits assumed): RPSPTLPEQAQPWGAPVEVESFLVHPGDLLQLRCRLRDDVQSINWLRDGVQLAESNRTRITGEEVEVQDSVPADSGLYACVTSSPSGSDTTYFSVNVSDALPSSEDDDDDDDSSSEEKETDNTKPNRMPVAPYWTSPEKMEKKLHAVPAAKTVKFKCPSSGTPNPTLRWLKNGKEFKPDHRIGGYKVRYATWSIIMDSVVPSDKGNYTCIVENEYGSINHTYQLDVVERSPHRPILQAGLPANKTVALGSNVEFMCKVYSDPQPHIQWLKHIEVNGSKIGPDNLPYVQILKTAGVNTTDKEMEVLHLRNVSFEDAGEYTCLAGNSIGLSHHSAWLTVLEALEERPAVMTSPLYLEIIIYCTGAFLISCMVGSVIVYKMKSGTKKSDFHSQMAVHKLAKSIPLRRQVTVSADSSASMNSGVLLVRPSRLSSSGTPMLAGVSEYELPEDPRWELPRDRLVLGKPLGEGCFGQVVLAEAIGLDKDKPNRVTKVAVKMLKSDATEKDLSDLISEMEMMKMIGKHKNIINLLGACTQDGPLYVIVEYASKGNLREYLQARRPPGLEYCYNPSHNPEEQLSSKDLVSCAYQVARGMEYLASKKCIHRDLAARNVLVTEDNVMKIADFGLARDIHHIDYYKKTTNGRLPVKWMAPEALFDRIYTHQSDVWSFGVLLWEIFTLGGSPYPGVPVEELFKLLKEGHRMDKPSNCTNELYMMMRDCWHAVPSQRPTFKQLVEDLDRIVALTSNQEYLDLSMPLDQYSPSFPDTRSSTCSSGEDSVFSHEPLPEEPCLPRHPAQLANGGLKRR

[15] = target: Fibroblast growth factor receptor 1 (Homo sapiens) (UniProt P11362); conditions: at 1 µM
[16] = target: Fibroblast growth factor receptor 2 (Homo sapiens) (UniProt P21802); conditions: at 0.1 µM
Sequence of Fibroblast growth factor receptor 2 (Homo sapiens) (P21802 22-821 limits assumed): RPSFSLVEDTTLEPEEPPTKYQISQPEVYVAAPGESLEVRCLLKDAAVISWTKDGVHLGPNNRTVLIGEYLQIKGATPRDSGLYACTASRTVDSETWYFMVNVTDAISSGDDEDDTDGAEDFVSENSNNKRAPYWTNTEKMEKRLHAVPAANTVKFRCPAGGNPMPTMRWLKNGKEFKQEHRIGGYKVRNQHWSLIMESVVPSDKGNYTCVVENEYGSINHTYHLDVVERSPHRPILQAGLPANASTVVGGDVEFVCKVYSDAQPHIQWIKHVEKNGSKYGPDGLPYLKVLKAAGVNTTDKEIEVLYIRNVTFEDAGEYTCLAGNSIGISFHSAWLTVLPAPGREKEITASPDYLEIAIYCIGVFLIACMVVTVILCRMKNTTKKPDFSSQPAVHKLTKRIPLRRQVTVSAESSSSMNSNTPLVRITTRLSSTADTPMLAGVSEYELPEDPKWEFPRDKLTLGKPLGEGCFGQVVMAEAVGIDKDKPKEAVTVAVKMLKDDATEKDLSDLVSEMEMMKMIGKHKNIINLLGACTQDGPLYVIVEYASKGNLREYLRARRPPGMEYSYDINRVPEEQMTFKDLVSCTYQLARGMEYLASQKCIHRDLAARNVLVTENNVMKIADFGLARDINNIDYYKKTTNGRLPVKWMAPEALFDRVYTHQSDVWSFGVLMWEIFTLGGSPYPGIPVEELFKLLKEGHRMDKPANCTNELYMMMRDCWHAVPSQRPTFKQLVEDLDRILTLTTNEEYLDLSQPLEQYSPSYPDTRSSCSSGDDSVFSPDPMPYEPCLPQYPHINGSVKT

[17] = target: Fibroblast growth factor receptor 2 (Homo sapiens) (UniProt P21802); conditions: at 1 µM
[18] = target: Fibroblast growth factor receptor 3 (Homo sapiens) (UniProt P22607); conditions: at 0.1 µM
Sequence of Fibroblast growth factor receptor 3 (Homo sapiens) (P22607 23-806 limits assumed): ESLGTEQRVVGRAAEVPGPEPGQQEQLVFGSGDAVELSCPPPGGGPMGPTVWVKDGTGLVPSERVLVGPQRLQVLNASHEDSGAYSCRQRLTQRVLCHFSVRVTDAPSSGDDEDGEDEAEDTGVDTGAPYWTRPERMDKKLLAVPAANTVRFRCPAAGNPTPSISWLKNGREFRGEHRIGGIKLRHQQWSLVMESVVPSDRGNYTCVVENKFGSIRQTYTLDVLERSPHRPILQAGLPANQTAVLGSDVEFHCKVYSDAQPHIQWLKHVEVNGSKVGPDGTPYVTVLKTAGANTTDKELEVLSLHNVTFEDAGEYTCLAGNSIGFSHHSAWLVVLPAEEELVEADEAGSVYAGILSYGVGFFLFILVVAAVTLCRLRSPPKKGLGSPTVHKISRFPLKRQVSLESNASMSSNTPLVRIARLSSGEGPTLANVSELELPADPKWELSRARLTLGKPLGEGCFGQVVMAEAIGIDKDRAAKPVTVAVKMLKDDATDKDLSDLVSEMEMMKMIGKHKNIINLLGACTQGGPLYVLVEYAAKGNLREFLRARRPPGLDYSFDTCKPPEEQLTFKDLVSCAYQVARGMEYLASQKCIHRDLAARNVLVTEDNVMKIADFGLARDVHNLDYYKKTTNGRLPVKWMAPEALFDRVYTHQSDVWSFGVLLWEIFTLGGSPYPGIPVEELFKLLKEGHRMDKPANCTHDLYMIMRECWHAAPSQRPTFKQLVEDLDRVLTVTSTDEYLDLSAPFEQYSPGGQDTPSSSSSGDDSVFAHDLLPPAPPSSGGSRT

[19] = target: Fibroblast growth factor receptor 3 (Homo sapiens) (UniProt P22607); conditions: at 1 µM
[20] = target: Fibroblast growth factor receptor 4 (Homo sapiens) (UniProt P22455); conditions: at 0.1 µM;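 also: values are mean percent inhibition of FGFR4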
Sequence of Fibroblast growth factor receptor 4 (Homo sapiens) (P22455 22-802 limits assumed): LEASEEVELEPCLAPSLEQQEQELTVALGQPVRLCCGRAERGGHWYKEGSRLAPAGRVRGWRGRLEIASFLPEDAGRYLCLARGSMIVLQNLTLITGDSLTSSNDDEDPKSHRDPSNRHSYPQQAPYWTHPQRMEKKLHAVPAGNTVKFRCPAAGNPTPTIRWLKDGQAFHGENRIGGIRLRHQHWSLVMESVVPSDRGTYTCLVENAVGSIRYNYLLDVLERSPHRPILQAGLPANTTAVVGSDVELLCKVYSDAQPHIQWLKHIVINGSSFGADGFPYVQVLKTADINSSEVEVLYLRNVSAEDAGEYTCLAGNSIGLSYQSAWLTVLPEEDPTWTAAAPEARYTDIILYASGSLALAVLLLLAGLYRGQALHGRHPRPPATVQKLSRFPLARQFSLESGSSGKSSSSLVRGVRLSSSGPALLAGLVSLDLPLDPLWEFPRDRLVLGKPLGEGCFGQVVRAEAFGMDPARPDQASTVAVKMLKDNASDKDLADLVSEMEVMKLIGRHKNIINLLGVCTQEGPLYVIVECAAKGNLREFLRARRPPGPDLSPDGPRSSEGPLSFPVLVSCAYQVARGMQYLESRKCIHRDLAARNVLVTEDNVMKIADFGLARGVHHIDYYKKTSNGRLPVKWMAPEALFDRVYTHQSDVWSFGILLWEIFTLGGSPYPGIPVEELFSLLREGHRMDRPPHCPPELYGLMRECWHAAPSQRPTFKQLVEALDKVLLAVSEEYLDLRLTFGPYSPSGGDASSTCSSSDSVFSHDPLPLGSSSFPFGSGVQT

| SMILES | inhibition [1] | inhibition [2] | inhibition [3] | inhibition [4] | inhibition [5] | inhibition [6] | inhibition [7] | inhibition [8] | inhibition [9] | inhibition [10] | inhibition [11] | inhibition [12] | inhibition [13] | inhibition [14] | inhibition [15] | inhibition [16] | inhibition [17] | inhibition [18] | inhibition [19] | inhibition [20] |
| --- | --- | --- | --- | --- | --- | --- | --- | --- | --- | --- | --- | --- | --- | --- | --- | --- | --- | --- | --- | --- |
| COc1c(C(N)=O)cc(-c2ccc(Cl)cc2)cc1-c1ccc(S(N)(=O)=O)cc1 | 8.13% | 1.93% | 4.65% | 5.71% | 3.61% | 1.74% | 4.75% | 7.58% | 12.9% | 0.34% | 5.66% | 3.78% | 5.26% | 7.12% | 7.58% | 5.92% | 5.85% | 5.11% | 6.87% | 4.18% |
| O=C(O[C@H]1CN[C@H](C#Cc2cc3ncnc(Nc4ccc(OCc5cccc(F)c5)c(Cl)c4)c3s2)C1)N1CCOCC1 | 6.81% | 5.55% | 5.83% | 0.52% | 1.52% | 6.98% | 52.8% | 82.2% | 85.3% | 5.92% | 5.25% | 3.88% | 3.5% | 1.16% | 3.49% | 6.97% | 4.24% | 5.89% | 6.62% | 1.38% |
| CN1CCN(Cc2ccc(-c3cc4ncnc(Nc5ccc(OCc6cccc(F)c6)c(Cl)c5)c4s3)o2)CC1 | 8.33% and 7.32% | 3.73% and 7.71% | 4.63% and 4.53% | 0.3% and 3.67% | 6.48% and 3.12% | 5.26% and 7.95% | 62.3% and 65% | 81.7% and 91.1% | 93% and 97.8% | 1.93% and 6.27% | 7.48% and 15.1% | 2.89% and 4.05% | 6.42% and 6.83% | 2.24% and 7.51% | 2.3% and 1.47% | 3.18% and 3.5% | 4.91% and 4.73% | 3.81% and 6.54% | 2.58% and 3.34% | 0.04% and -5.98% |
| COc1ccc(Nc2ncc(-c3ccccc3)o2)cc1OC | -1.55% | 2.4% | -5.15% | 2.84% | 6.24% | 0.01% | -2.56% | 6.4% | 8.57% | 0.47% | 4.34% | 0.6% | 3.66% | -3.4% | 5.44% | 1.29% | 19.4% | 2.32% | 13.2% | 0.41% |
| CN1CCC(n2cnc(-c3ccc(F)cc3)c2-c2ccnc(NCCO)n2)CC1 | 10.7% | 4.67% | 2% | 1.85% | 8.07% | 0.93% | 6.66% | 9.26% | 12.3% | 7.03% | 7.14% | 2.72% | 3.24% | 3.14% | -2.05% | 3.73% | 6.49% | 7.57% | 5.67% | -1.01% |
| Fc1cccc(COc2ccc(Nc3ncncc3C#Cc3ccccc3)cc2Cl)c1 | 11.3% | 4.96% | 3.65% | 1.3% | 2.18% | 3.69% | 4.08% | 9.32% | 19% | 2.19% | 6.06% | 2.55% | 3.61% | 2.88% | 2.38% | 4.03% | 5.85% | 4.99% | 3.8% | 0.25% |
